Unmarked numbers belong to inactive results.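 Rule for the calls: active = AUC reduced over 20% with Padj below 0.05 in at least 2 of 3 replicates; inactive = otherwise.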
Tests used:
Test in all cases: growth AUC relative to DMSO control (median of replicates) (fraction); higher = more growth (less inhibition), active = hit call of the paper
Conditions in all cases: 20 µM; 24 h
Akkermansia muciniphila = tested on: Akkermansia muciniphila
Method in brief: (§1)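 In round-bottom 96-well plates sealed with pierced gas-permeable seals, gut bacterial monocultures in mGAM were grown anaerobically at 37 °C from OD600 0.05 with 20 µM compound (1% DMSO). OD600 readings were taken hourly for 24 h, and the minimum OD was set to 0. Area under the growth curve was then normalised to the plate median of solvent-only wells, or to row and column medians on the industrial chemical plate. The value given is the median of three biological replicates grown on separate days.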

Bacteroides caccae = tested on: Bacteroides caccae
Method in brief: as §1

Bacteroides clarus = tested on: Bacteroides clarus
Method in brief: as §1

Bacteroides dorei = tested on: Bacteroides dorei
Method in brief: as §1

Bacteroides stercoris = tested on: Bacteroides stercoris
Method in brief: as §1

[1] = tested on: Bacteroides thetaiotaomicron
Method in brief: as §1

Bacteroides uniformis = tested on: Bacteroides uniformis
Method in brief: as §1

[2] = tested on: Bifidobacterium longum subsp. longum
Method in brief: as §1

Clostridium difficile = tested on: Clostridium difficile
Method in brief: as §1

Collinsella aerofaciens = tested on: Collinsella aerofaciens
Method in brief: as §1

Coprococcus comes = tested on: Coprococcus comes
Method in brief: as §1

Escherichia coli ED1a = tested on: Escherichia coli ED1a
Method in brief: as §1

Escherichia coli IAI1 = tested on: Escherichia coli IAI1
Method in brief: as §1

Eubacterium rectale = tested on: Eubacterium rectale
Method in brief: as §1

[3] = tested on: Fusobacterium nucleatum subsp. animalis
Method in brief: as §1

Lactobacillus gasseri = tested on: Lactobacillus gasseri
Method in brief: as §1

Lactobacillus paracasei = tested on: Lactobacillus paracasei
Method in brief: as §1

Odoribacter splanchnicus = tested on: Odoribacter splanchnicus
Method in brief: as §1

[4] = tested on: Parabacteroides distasonis
Method in brief: as §1

Parabacteroides merdae = tested on: Parabacteroides merdae
Method in brief: as §1

Row | SMILES | growth AUC (Akkermansia muciniphila) | growth AUC (Bacteroides caccae) | growth AUC (Bacteroides clarus) | growth AUC (Bacteroides dorei) | growth AUC (Bacteroides stercoris) | growth AUC [1] | growth AUC (Bacteroides uniformis) | growth AUC [2] | growth AUC (Clostridium difficile) | growth AUC (Collinsella aerofaciens) | growth AUC (Coprococcus comes) | growth AUC (Escherichia coli ED1a) | growth AUC (Escherichia coli IAI1) | growth AUC (Eubacterium rectale) | growth AUC [3] | growth AUC (Lactobacillus gasseri) | growth AUC (Lactobacillus paracasei) | growth AUC (Odoribacter splanchnicus) | growth AUC [4] | growth AUC (Parabacteroides merdae)
1 | ClC1=C(Cl)C2(Cl)C3C(Cl)C=CC3C1(Cl)C2(Cl)Cl (stereo not given) | 1.1 | 1.01 | 1.01 | 0.958 | 1.08 | 0.99 | 0.983 | 0.932 | 0.963 | 0.951 | 0.989 | 1.02 | 1 | 1.09 | 1.12 | 0.856 | 0.967 | 0.964 | 0.842 | 1.02
2 | COP(=S)(OC)SCn1nnc2ccccc2c1=O | 1.09 | 0.98 | 0.977 | 0.877 | 0.883 | 0.969 | 0.986 | 0.949 | 0.931 | 0.941 | 0.997 | 0.957 | 0.968 | 1.07 | 0.916 | 0.929 | 0.968 | 0.902 | 0.787 | 0.944
3 | CCCSP(=S)(OCC)Oc1ccc(Cl)cc1Cl (stereo not given) | 1.06 | 0.796 | 1.05 | 0.98 | 1.41 | 0.961 | 1.01 | 1.07 | 1.05 | 0.965 | 1 | 1.05 | 1.01 | 1.04 | 1.11 | 1.01 | 0.984 | 0.778 | 0.984 | 1.01
4 | CN(C)C(CSC(N)=O)CSC(N)=O.Cl | 1.13 | 0.993 | 1.04 | 1.08 | 1.02 | 1.06 | 1.15 | 1.05 | 1 | 1.03 | 1.09 | 1.03 | 1.04 | 1.54 | 1.15 | 0.978 | 1.08 | 0.982 | 1.04 | 1.04
5 | O=S1OCC2C(CO1)C1(Cl)C(Cl)=C(Cl)C2(Cl)C1(Cl)Cl (stereo not given) | 1.08 | 1 | 0.962 | 0.999 | 0.779 | 0.976 | 0.874 | 1.04 | 0.992 | 0.971 | 1.03 | 1.02 | 1.04 | 1.08 | 1.13 | 0.763 | 1.05 | 1.03 | 1.1 | 0.951
6 | COc1cc(OC)nc(NC(=O)NS(=O)(=O)c2ncccc2C(=O)N(C)C)n1 | 1 | 0.94 | 0.98 | 0.957 | 1.11 | 1.01 | 1.01 | 0.96 | 1 | 0.965 | 0.966 | 1.05 | 0.972 | 0.999 | 1.05 | 0.93 | 0.889 | 1.03 | 1.02 | 0.988
7 | CN(C)C(=S)[S-].CN(C)C(=S)[S-].[Zn+2] | 0.76 | 0.876 | 0.965 | 0.857 | 0.799 (active) | 0.694 (active) | 0.819 | 0.884 | 0.945 | 0.969 | 0.834 | 0.953 | 0.906 | 0.563 (active) | 0.993 | 0.976 | 0.966 | 0.384 (active) | 0.954 | 0.699 (active)
8 | CNC(=O)Oc1cc(C)c(S(C)=O)c(C)c1 (stereo not given) | 0.977 | 0.949 | 0.999 | 1 | 1.13 | 0.978 | 1.02 | 1.04 | 0.968 | 1.05 | 0.997 | 1.01 | 0.97 | 0.884 | 1.09 | 0.963 | 0.952 | 0.996 | 1 | 1.05
9 | CCOP(=S)(OCC)SCS(=O)CC (stereo not given) | 1.03 | 0.99 | 0.994 | 1.01 | 1.05 | 1.02 | 0.994 | 1.03 | 0.972 | 1.01 | 1.03 | 0.996 | 1.01 | 0.995 | 1.04 | 0.95 | 0.95 | 1.06 | 1.09 | 0.998
10 | Oc1ccc(C(c2ccc(O)cc2)(C(F)(F)F)C(F)(F)F)cc1 | 1.03 | 0.63 (active) | 0.464 (active) | 0.154 (active) | 0.0109 (active) | 0.679 (active) | 0.686 (active) | 0.924 | 0.966 | 0.894 | 1.06 | 0.969 | 1 | 0.792 (active) | 0.595 (active) | 0.577 | 0.727 | 0.0871 (active) | 0.0433 (active) | 0.515 (active)
11 | CCOP(=S)(OCC)Oc1cc(C)nc(N(CC)CC)n1 | 1.03 | 0.926 | 0.979 | 0.976 | 0.938 | 0.961 | 0.943 | 1.01 | 1 | 0.994 | 1.03 | 0.996 | 0.994 | 0.969 | 1.01 | 1.02 | 1.02 | 1.08 | 0.845 | 0.963
12 | CCOP(=S)(OCC)SCSC(C)(C)C | 1.04 | 0.964 | 1.01 | 0.963 | 0.988 | 0.998 | 1.02 | 1.13 | 0.888 | 0.96 | 0.996 | 1 | 1.01 | 1.22 | 0.902 | 0.909 | 1.03 | 1.06 | 0.955 | 1
13 | O=P(OCCCl)(OCCCl)OCCCl | 0.628 (active) | 0.985 | 0.986 | 0.995 | 0.651 (active) | 0.972 | 0.874 | 0.895 | 0.963 | 0.977 | 0.916 | 0.98 | 0.963 | 0.89 | 0.88 | 0.98 | 1.09 | 0.868 | 0.989 | 0.921
14 | CC(C)(C)C(O)C(Cc1ccc(Cl)cc1Cl)n1cncn1 (mixture of isomers) | 1.11 | 0.923 | 0.969 | 0.889 | 0.868 | 0.921 | 0.932 | 1.04 | 1.01 | 0.936 | 0.982 | 0.981 | 0.979 | 0.845 | 0.963 | 0.947 | 1.01 | 0.989 | 0.871 | 0.889
15 | CNC(=O)/C=C(\C)OP(=O)(OC)OC | 1.05 | 1.03 | 0.991 | 1.02 | 1.09 | 1.01 | 1.01 | 0.947 | 1.04 | 1.04 | 1.05 | 1.05 | 1.02 | 0.999 | 1.02 | 1.03 | 1.06 | 0.989 | 1.03 | 1.01
16 | CCNc1nc(NC(C)C)[nH]c(=O)n1 | 0.993 | 1 | 1.02 | 1.04 | 0.998 | 1 | 1.07 | 0.962 | 1.05 | 1.02 | 0.992 | 1.03 | 1.05 | 0.992 | 1.06 | 1.03 | 0.963 | 0.994 | 1.02 | 1
17 | CON(C)C(=O)Nc1ccc(Br)c(Cl)c1 | 0.863 | 1.04 | 0.978 | 1.08 | 0.958 | 0.998 | 0.944 | 0.946 | 0.996 | 1 | 1.03 | 0.958 | 1.04 | 0.867 | 0.886 | 1.13 | 0.989 | 0.998 | 1.01 | 0.967

Reference: the supplement of paper PMC12669032
